Experimental data from PubChem BioAssay (EPA / NIEHS).
Where a structure was tested more than once in an assay, its records may differ in their call. Active and inactive are the calls of the source. How the source made its calls: active means hit-call score of the fitted dose curve at least 0.9, where 1 is the maximum; inactive means score below 0.9.

How the values were obtained:
[1] = read-out: flavin-containing dimethylaniline monooxygenases 3 (FMO3), FMO3 (gene 2328); experiment: LTEA_HepaRG_FMO3: Life Technologies and Expression Analysis (LTEA) Assay for flavin-containing dimethylaniline monooxygenases 3 (FMO3) using HepaRG (AID 2283453); details: mRNA level, 48 h; actives raise or lower the signal
Procedure, shortened: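 Differentiated HepaRG cells in serum-free induction medium, exposed 48 h in duplicate to 8 half-log concentrations up to 100 uM in 0.5% DMSO. FMO3 mRNA by qRT-PCR, normalized to ACTB, GAPDH, POLR2A; bidirectional fit vs DMSO.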

[2] = read-out: Cytochrome P450 (CYP1A1), CYP1A1 (gene 1543); experiment: LTEA_HepaRG_CYP1A1: Life Technologies and Expression Analysis (LTEA) Assay for Cytochrome P450 (CYP1A1) using HepaRG (AID 2283454); details: mRNA level, 48 h; actives raise or lower the signal
Procedure, shortened: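 Induction of CYP1A1 mRNA in a human hepatic cell line was measured 48 h after dosing, with 1 mM phenobarbital as induction positive control and 0.5% DMSO vehicle as baseline for bidirectional curve fitting.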

[3] = read-out: CFLAR gene, CFLAR (gene 8837); experiment: LTEA_HepaRG_CFLAR: Life Technologies and Expression Analysis (LTEA) Assay for CFLAR gene using HepaRG (AID 2283455); details: mRNA level, 48 h; actives raise or lower the signal
Procedure, shortened: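 Differentiated HepaRG cells in serum-free induction medium were exposed 48 h in duplicate to eight half-log concentrations up to 100 uM in 0.5% DMSO; mRNA measured by TaqMan qRT-PCR, normalized to ACTB, GAPDH, POLR2A; bidirectional fitting versus DMSO.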

[4] = read-out: Forkhead box O1 (FOXO1), FOXO1 (gene 2308); experiment: LTEA_HepaRG_FOXO1: Life Technologies and Expression Analysis (LTEA) Assay for Forkhead box O1 (FOXO1) using HepaRG (AID 2283456); details: mRNA level, 48 h; actives raise or lower the signal
Procedure, shortened: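 Differentiated HepaRG cells, in serum-free induction medium with 0.5% DMSO, exposed 48 h in duplicate to 8-point half-log series from 100 uM. FOXO1 mRNA measured by TaqMan qRT-PCR, normalized to ACTB, GAPDH, POLR2A; bidirectional fit versus DMSO.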

[5] = CEETOX_H295R_TESTO: CeeTox H295R High-throughput Steroidogenesis Assay for Testosterone (TESTO) (AID 2283457); details: actives raise or lower the signal
Procedure, shortened: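 Testosterone synthesis is assessed in human adrenocortical H295R cells after 48 h of chemical exposure, using HPLC-MS/MS of extracted medium. Activity is fitted in both directions against DMSO control.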

[6] = read-out: growth arrest and DNA damage 45 (GADD45A), GADD45A (gene 1647); experiment: LTEA_HepaRG_GADD45A: Life Technologies and Expression Analysis (LTEA) Assay for growth arrest and DNA damage 45 (GADD45A) using HepaRG (AID 2283458); details: mRNA level, 48 h; actives raise or lower the signal
Procedure, shortened: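 Cells plated and cultured 48 h, switched to serum-free induction medium, then dosed for 48 h (100 uM top, half-log dilutions, 0.5% DMSO). RNA was isolated and transcript measured by Fluidigm qRT-PCR.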

[7] = read-out: Forkhead box O3 (FOXO3), FOXO3 (gene 2309); experiment: LTEA_HepaRG_FOXO3: Life Technologies and Expression Analysis (LTEA) Assay for Forkhead box O3 (FOXO3) using HepaRG (AID 2283459); details: mRNA level, 48 h; actives raise or lower the signal
Procedure, shortened: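 Differentiated human HepaRG cells, 48 h post-plating, exposed in duplicate for 48 h in serum-free induction medium; 8-point half-log series from 100 uM in 0.5% DMSO. FOXO3 mRNA by TaqMan qRT-PCR, normalized to ACTB/GAPDH/POLR2A; bidirectional fit versus DMSO.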

[8] = read-out: ABC Transporter (ABCB1), ABCB1 (gene 5243); experiment: LTEA_HepaRG_ABCB1: Life Technologies and Expression Analysis (LTEA) Assay for ABC Transporter (ABCB1) using HepaRG (AID 2283460); details: mRNA level, 48 h; actives raise or lower the signal
Procedure, shortened: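 HepaRG cells exposed in duplicate for 48 h in serum-free induction medium to eight half-log concentrations up to 100 uM in 0.5% DMSO. ABCB1 mRNA quantified by qRT-PCR, normalised to ACTB, GAPDH and POLR2A; fitted bidirectionally versus DMSO.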

[9] = read-out: growth arrest and DNA damage 45 (GADD45B), GADD45B (gene 4616); experiment: LTEA_HepaRG_GADD45B: Life Technologies and Expression Analysis (LTEA) Assay for growth arrest and DNA damage 45 (GADD45B) using HepaRG (AID 2283461); details: mRNA level, 48 h; actives raise or lower the signal
Procedure, shortened: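 Values are bidirectional concentration-response fits against 0.5% DMSO controls. Underlying data: qRT-PCR mRNA levels in human HepaRG liver cells treated 48 h in serum-free induction medium, eight concentrations topping at 100 uM.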

[10] = read-out: ABC Transporter (ABCC3), ABCC3 (gene 8714); experiment: LTEA_HepaRG_ABCC3: Life Technologies and Expression Analysis (LTEA) Assay for ABC Transporter (ABCC3) using HepaRG (AID 2283462); details: mRNA level, 48 h; actives raise or lower the signal
Procedure, shortened: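 Differentiated HepaRG liver cells receive test chemicals at eight concentrations (max 100 uM) for 48 h. Expression of ABCC3 is quantified by qRT-PCR against ACTB, GAPDH and POLR2A, and activity is fitted in both directions against the DMSO control.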

[11] = read-out: ABC Transporter (ABCB11), ABCB11 (gene 8647); experiment: LTEA_HepaRG_ABCB11: Life Technologies and Expression Analysis (LTEA) Assay for ABC Transporter (ABCB11) using HepaRG (AID 2283463); details: mRNA level, 48 h; actives raise or lower the signal
Procedure, shortened: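 Differentiated human HepaRG cells in serum-free induction medium, dosed in duplicate for 48 h. Eight-point half-log series from 100 uM in 0.5% DMSO; ABCB11 mRNA by qRT-PCR, normalized to ACTB, GAPDH, POLR2A, fitted bidirectionally versus DMSO.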

[12] = read-out: ABC Transporter (ABCC2), ABCC2 (gene 1244); experiment: LTEA_HepaRG_ABCC2: Life Technologies and Expression Analysis (LTEA) Assay for ABC Transporter (ABCC2) using HepaRG (AID 2283464); details: mRNA level, 48 h; actives raise or lower the signal
Procedure, shortened: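 Gene expression of ABCC2 was determined by qRT-PCR in HepaRG cells exposed 48 h to chemicals (highest 100 uM, half-log dilutions). Activity was fitted in both directions relative to 0.5% DMSO vehicle.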

[13] = read-out: Broad substrate specificity ATP-binding cassette transporter ABCG2 (Homo sapiens) (UniProt Q9UNQ0); experiment: LTEA_HepaRG_ABCG2: Life Technologies and Expression Analysis (LTEA) Assay for ABC Transporter (ABCG2) using HepaRG (AID 2283465); details: mRNA level, 48 h; actives raise or lower the signal
Procedure, shortened: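 Differentiated HepaRG cells were exposed for 48 h in serum-free induction medium to 8 half-log concentrations, top 100 uM, in 0.5% DMSO. ABCG2 mRNA was measured by qRT-PCR, normalized to ACTB, GAPDH and POLR2A, with bidirectional fitting versus DMSO.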

[14] = read-out: ATP-citrate lyase (ACLY), ACLY (gene 47); experiment: LTEA_HepaRG_ACLY: Life Technologies and Expression Analysis (LTEA) Assay for ATP-citrate lyase (ACLY) using HepaRG (AID 2283466); details: mRNA level, 48 h; actives raise or lower the signal
Procedure, shortened: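 Differentiated HepaRG cells exposed 48 h in serum-free induction medium to eight half-log concentrations up to 100 uM in 0.5% DMSO, duplicates. Transcript measured by Fluidigm TaqMan qRT-PCR, normalized to ACTB, GAPDH, POLR2A; bidirectional fit versus DMSO.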

[15] = read-out: Peroxisomal acyl-coenzyme A oxidase 1 (ACOX1) gene, ACOX1 (gene 51); experiment: LTEA_HepaRG_ACOX1: Life Technologies and Expression Analysis (LTEA) Assay for Peroxisomal acyl-coenzyme A oxidase 1 (ACOX1) gene using HepaRG (AID 2283467); details: mRNA level, 48 h; actives raise or lower the signal
Procedure, shortened: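 HepaRG cells, plated 48 h then switched to serum-free induction medium, were exposed in duplicate for 48 h to 8-point half-log concentrations up to 100 uM in 0.5% DMSO. ACOX1 mRNA was measured by qRT-PCR, normalized to ACTB/GAPDH/POLR2A, and fitted bidirectionally versus DMSO.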

[16] = read-out: Alkaline Phosphatase, Placental (ALPP) gene, ALPP (gene 250); experiment: LTEA_HepaRG_ALPP: Life Technologies and Expression Analysis (LTEA) Assay for Alkaline Phosphatase, Placental (ALPP) gene using HepaRG (AID 2283468); details: mRNA level, 48 h; actives raise or lower the signal
Procedure, shortened: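 Expression of ALPP was quantified by qRT-PCR against three housekeeping genes in human HepaRG cultures treated for 48 h with an eight-point concentration series up to 100 uM. Activity in either direction was fitted relative to 0.5% DMSO.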

[17] = read-out: Bcl-2 (BAD) gene, BAD (gene 572); experiment: LTEA_HepaRG_BAD: Life Technologies and Expression Analysis (LTEA) Assay for Bcl-2 (BAD) gene using HepaRG (AID 2283469); details: mRNA level, 48 h; actives raise or lower the signal
Procedure, shortened: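 Differentiated HepaRG cells were exposed in duplicate in 0.5% DMSO for 48 h to eight-point half-log concentrations up to 100 uM. BAD mRNA was measured by Fluidigm TaqMan qRT-PCR, normalized to ACTB, GAPDH and POLR2A, and fitted bidirectionally against DMSO.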

[18] = read-out: Bcl-2 (BAX) gene, BAX (gene 581); experiment: LTEA_HepaRG_BAX: Life Technologies and Expression Analysis (LTEA) Assay for Bcl-2 (BAX) gene using HepaRG (AID 2283470); details: mRNA level, 48 h; actives raise or lower the signal
Procedure, shortened: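 HepaRG (human liver), 48 h exposure, duplicate wells. 8-pt curve, half-log from 100 uM, 0.5% DMSO. BAX transcript by TaqMan qRT-PCR; ACTB/GAPDH/POLR2A normalization; gain or loss vs DMSO baseline.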

[19] = read-out: adenosine kinase (ADK) gene, ADK (gene 132); experiment: LTEA_HepaRG_ADK: Life Technologies and Expression Analysis (LTEA) Assay for adenosine kinase (ADK) gene using HepaRG (AID 2283471); details: mRNA level, 48 h; actives raise or lower the signal
Procedure, shortened: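 Read-out is ADK transcript level measured by qRT-PCR and normalised to three housekeeping genes. Cells are human HepaRG, dosed for 48 h at up to 100 uM in 0.5% DMSO. Gain or loss of signal is fitted against DMSO controls.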

[20] = read-out: Alpha-fetoprotein (AFP) gene, AFP (gene 174); experiment: LTEA_HepaRG_AFP: Life Technologies and Expression Analysis (LTEA) Assay for Alpha-fetoprotein (AFP) gene using HepaRG (AID 2283472); details: mRNA level, 48 h; actives raise or lower the signal
Procedure, shortened: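 HepaRG, single lot; 48 h post-plating -> serum-free induction medium; cpd 8-pt, 100 uM top, half-log, 0.5% DMSO, duplicate, 48 h. RNA -> qRT-PCR AFP, norm ACTB/GAPDH/POLR2A. Bidirectional fit vs DMSO.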

Measured: AC50

Chain of Broad substrate specificity ATP-binding cassette transporter ABCG2 (Homo sapiens) (Q9UNQ0 whole entry, looked up): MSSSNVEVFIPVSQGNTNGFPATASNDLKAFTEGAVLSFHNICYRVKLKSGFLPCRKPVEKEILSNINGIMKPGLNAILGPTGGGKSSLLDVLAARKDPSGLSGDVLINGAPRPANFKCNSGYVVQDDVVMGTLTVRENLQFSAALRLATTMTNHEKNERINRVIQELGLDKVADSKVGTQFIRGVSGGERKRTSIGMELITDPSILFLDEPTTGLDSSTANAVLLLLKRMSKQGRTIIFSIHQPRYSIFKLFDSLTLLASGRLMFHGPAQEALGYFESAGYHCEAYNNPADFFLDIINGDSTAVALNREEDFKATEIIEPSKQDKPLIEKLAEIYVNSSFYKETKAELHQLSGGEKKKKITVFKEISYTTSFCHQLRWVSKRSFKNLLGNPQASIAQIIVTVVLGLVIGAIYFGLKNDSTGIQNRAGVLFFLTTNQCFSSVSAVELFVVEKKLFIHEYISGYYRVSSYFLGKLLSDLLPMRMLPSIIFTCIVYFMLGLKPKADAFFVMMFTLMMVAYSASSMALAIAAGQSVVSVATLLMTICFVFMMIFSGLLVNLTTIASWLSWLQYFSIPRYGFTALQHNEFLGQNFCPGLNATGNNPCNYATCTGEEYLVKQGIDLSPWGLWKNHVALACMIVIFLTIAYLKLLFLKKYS

CSC(=O)c1cccc2nnsc12
active: [2] 50 µM
inactive: all other assays above

CCSC(=O)N(CC(C)C)CC(C)C
active: [2] 50 µM
not listed: [5]
inactive: all other assays above

CCOC(=O)C(C)Oc1ccc(Oc2cnc3cc(Cl)ccc3n2)cc1 (stereo unspecified)
active: [1] 14 µM | [2] 18.5 µM | [11] 1.93 µM
not listed: [5]
inactive: all other assays above

CC1(C)C(C=C(Cl)Cl)C1C(=O)OCc1cccc(Oc2ccccc2)c1 (stereo unspecified)
active: [2] 35.9 µM
not listed: [5]
inactive: all other assays above

OB(O)O
not listed: [5]
inactive: all other assays above

O=C(O)c1ccccc1
active: [2] 51.2 µM
inactive: [1] | [2] | [3] | [4] | [6] | [7] | [8] | [9] | [10] | [11] | [12] | [13] | [14] | [15] | [16] | [17] | [18] | [19] | [20]
